Compound activity as filed in PubChem.
An excerpt weighted towards active compounds, which were near 0.2% of everything screened.
Bim-Bfl-1: human Bim-Bfl-1 interaction inhibition. Bead-based flow cytometry, Bim-Bfl-1 binding inhibition. inhibition, % at 10 µM. hit rate 0.12% among 190,000
Target sequence (Q16548 whole entry, looked up): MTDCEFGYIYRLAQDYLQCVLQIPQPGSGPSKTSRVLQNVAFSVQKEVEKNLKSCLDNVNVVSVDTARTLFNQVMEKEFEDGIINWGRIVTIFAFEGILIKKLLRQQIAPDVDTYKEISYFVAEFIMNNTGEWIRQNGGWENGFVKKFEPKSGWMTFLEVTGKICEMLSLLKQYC
Pf gamet viab: P. falciparum stage V gametocyte viability inhibition. P. falciparum stage V gametocytes, ATP luminescence, 24 h. inhibition, % at 10.9 µM. hit rate 0.065% among 150,000. AID 743093;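 active = inhibition above the mean plus 3 SD of compounds within the control limits, set per campaign, cut at about 38% in these data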
Bcl-W Bim block: human Bim-Bcl-W interaction inhibition. Q92843. bead-based flow cytometry, Bim peptide-Bcl-W binding. inhibition, % at 10 µM. hit rate 0.02% among 190,000. AID 952;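 also: higher means less fluorescent Bim peptide bound to Bcl-W beads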
Target sequence (Q92843 whole entry, looked up): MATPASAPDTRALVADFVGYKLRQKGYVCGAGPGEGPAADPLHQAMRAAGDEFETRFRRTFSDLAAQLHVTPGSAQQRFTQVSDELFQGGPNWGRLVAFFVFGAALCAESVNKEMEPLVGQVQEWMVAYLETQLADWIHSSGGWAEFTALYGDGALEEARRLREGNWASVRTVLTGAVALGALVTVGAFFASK
Bim-Bcl-2: disrupts Bim peptide binding to human Bcl-2; P10415; Bead-based flow cytometry, Bim peptide-Bcl-2 binding; inhibition, % at 10 µM; hit rate 0.06% among 190,000; in the data active = inhibition above about 40%
Bim-Bcl-XL: inhibitors of Bim-Bcl-XL interaction, human. hit rate 0.04% among 190,000. inhibition, % at 10 µM. Bim peptide-Bcl-XL binding, bead flow cytometry, fluorescence
Bcl-B Bim block: human Bim-Bcl-B interaction inhibition | Q9HD36 | bead-based flow cytometry, Bim peptide-Bcl-B binding | inhibition, % at 10 µM | hit rate 0.073% among 190,000
A number is an active result; 0 = inactive; - = no result given. Rule as the data show it, unless noted: active = inhibition above about 40%.

SMILES	Bim-Bfl-1	Pf gamet viab	Bcl-W Bim block	Bim-Bcl-2	Bim-Bcl-XL	Bcl-B Bim block
COc1cccc(=O)c2c(C)n(C)c(C)c12	0	38.8	0	0	0	0
CCN1C[C@@H]2[C@@H]3C(=O)N(Cc4ccccc4)C(=O)[C@@H]3[C@](CC)(C1=O)N2C(=O)c1ccc(Cl)cc1	-	0	-	-	-	-
NC(=O)c1c(NC(=O)C2CCCO2)sc2c1CCCC2 (stereo not given)	0	0	0	0	42.0	0
O=C(NCCO)Nc1ccc2nc(-c3ccco3)c(-c3ccco3)nc2c1	43.0	-	0	0	0	0
O=C(Nc1ccc2nc(-c3ccco3)c(-c3ccco3)nc2c1)N1CCN(c2ccccn2)CC1	53.0	0	0	0	0	0
O=C(Cc1ncc(C(F)(F)F)cc1Cl)NCCc1ccccn1	0	0	0	0	0	0
C1=CC2c3ccccc3NC(c3ccncc3)C2C1 (stereo not given)	55.0	0	0	0	0	0
COC(=O)c1cc2c(-c3ccccc3)cc3ccccn3c-2c1C(=O)OC	0	-	0	0	0	0
O=C(CSc1nnc(-c2ccncc2)o1)NC1CCCCC1	0	0	0	0	0	0
CCN(CC)c1ccc(Nc2nc(N3CCOCC3)c3ccccc3n2)cc1	54.0	0	0	0	0	0
Cc1ccc(Nc2nc(-c3c(C)nc4ncccn34)cs2)cc1	0	0	0	0	0	0
CCOC(=O)c1c(NC(=O)C2CCCO2)sc2c1CCC2 (stereo not given)	0	-	0	0	0	0
CCc1nnc(NS(=O)(=O)c2ccc(NC(=S)NC(=O)/C=C/c3ccccc3)cc2)s1	0	41.1	0	0	0	0
Cc1ccc(NC2=C(NC(=O)c3ccccc3)C(=O)c3ccccc3C2=O)cc1Cl	50.0	0	0	0	0	0
O=C(COC(=O)CSc1ccc2ccccc2c1)NCc1ccc2c(c1)OCO2	0	47.6	0	0	0	0
COc1ccc(Nc2nc(N3CCCC3)c3ccccc3n2)cc1	0	0	0	0	0	0
O=C(Nc1ccccc1)Nc1ccc2ncoc2c1	0	0	0	41.0	59.0	52.0
FC(F)(F)c1nc(=S)c2ccccc2[nH]1	0	-	0	0	0	0
COc1ccc([C@@H]2[C@@H]3C(=O)N(C(C)(C)C)C(=O)[C@@H]3[C@]3(Cc4ccc(Cl)cc4)C(=O)N(c4cccc(F)c4)C(=O)N23)cc1	-	0	-	-	-	-
CCC(=O)OCCNc1cc(Sc2nc3ccccc3[nH]2)c2nonc2c1[N+](=O)[O-]	0	-	0	0	0	0
COc1ccc(/C=N/N2C(=O)c3ccccc3C2=O)cc1	0	56.8	0	0	0	0
CCCCCCc1cc2cc(C(=O)NCc3ccccc3)c(=N)oc2cc1O	0	0	0	0	0	0
CCC(=O)OCCNc1cc(Sc2nc3ccccc3s2)c2nonc2c1[N+](=O)[O-]	54.0	-	0	0	0	0
O=C(Nc1ccc(N2CCOCC2)cc1)c1ccc2nc(-c3ccco3)c(-c3ccco3)nc2c1	0	0	0	0	0	0
COc1ccc(/C=C2\N=C(C)OC2=O)cc1[N+](=O)[O-]	-	0	-	-	-	-
SMILES	Bim-Bfl-1	Pf gamet viab	Bcl-W Bim block	Bim-Bcl-2	Bim-Bcl-XL	Bcl-B Bim block
Cc1nc(=S)c2ccccc2[nH]1	68.0	-	0	87.0	0	85.0
O=C(Nc1ccccc1)c1ccc2nc(-c3ccco3)c(-c3ccco3)nc2c1	45.0	0	0	0	0	0
Cc1ccc(C)c(C(=O)Nc2ccncc2)c1	-	0	-	-	-	-
O=C(CSc1nnc(-c2ccc(F)cc2)o1)NC1CCCCC1	0	43.1	0	0	0	0
COC(=O)c1c(C(=O)OC)c2cccc3cc(-c4ccccc4)c4ccc1c4n32	44.0	-	0	0	0	0
CN(C)c1ccc(/C=N/N2C(=O)c3ccccc3C2=O)cc1	-	0	-	-	-	-
CCCCCCc1cc2cc(C(=O)Nc3ccccc3)c(=O)oc2cc1O	0	-	0	45.0	0	50.0
COc1ccccc1-n1c(-c2ccc(Cl)cc2)c[nH]c1=S	0	-	0	0	0	42.0
Cc1nc2ncccn2c1-c1csc(Nc2ccc(O)cc2)n1	0	0	0	0	62.0	0
O=C(NCCCO)c1ccc2nc(-c3ccco3)c(-c3ccco3)nc2c1	52.0	0	0	0	0	0
Cc1[nH]c2ccccc2c1C(=O)COC(=O)c1c(-c2c(F)cccc2Cl)noc1C	43.0	0	0	0	41.0	0
CC(=O)c1ccc(NC(=O)c2ccc3nc(-c4ccco4)c(-c4ccco4)nc3c2)cc1	51.0	-	0	0	0	0
Cc1ccc(C)c(Oc2ncnc(N)c2[N+](=O)[O-])c1	43.0	-	0	0	46.0	0
